Inconclusive results are not listed. The source made the active and inactive calls. Calls come from the whole dose curve; as a rule, active = well fitted curve in the direction sought with a large enough effect; inconclusive = small, poorly fitted or top-dose-only effect, or another doubt; inactive = no such curve, though single readings can be large; an effect the other way counts as inactive or inconclusive.
Legend:
[1] = qHTS of pediatric cancer cell lines to identify multiple opportunities for drug repurposing: Confirmatory screen for U-2 OS cells (AID 1347122); note: nearly all actives have a fitted effect of over 65% in size
Procedure, shortened: (§1)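 Cells (500-1,000/well) in growth media were settled 5 h at 37 degrees C, then given compounds for 48 h. Viability was read as CellTiter-Glo luminescence. Primary runs used MIPE at 11 points (0.78 nM-46 µM) and NPC at 8 points (0.59 nM-46 µM); follow-ups used 11 points.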

[2] = qHTS of pediatric cancer cell lines to identify multiple opportunities for drug repurposing: Confirmatory screen for Rh41 cells (AID 1347123);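 note: 48 h compound exposure; nearly all actives have a fitted effect of over 60% in size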
Procedure, shortened: as §1

[3] = qHTS of pediatric cancer cell lines to identify multiple opportunities for drug repurposing: Confirmatory screen for RD cells (AID 1347124);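 note: cells exposed to compound for 48 h before viability readout; nearly all actives have a fitted effect of over 65% in size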
Procedure, shortened: as §1

[4] = qHTS of pediatric cancer cell lines to identify multiple opportunities for drug repurposing: Confirmatory screen for Rh30 cells (AID 1347126); note: nearly all actives have a fitted effect of over 55% in size
Procedure, shortened: as §1

[5] = qHTS of pediatric cancer cell lines to identify multiple opportunities for drug repurposing: Confirmatory screen for Saos-2 cells (AID 1347127); note: nearly all actives have a fitted effect of over 60% in size
Procedure, shortened: as §1

[6] = qHTS of pediatric cancer cell lines to identify multiple opportunities for drug repurposing: Confirmatory screen for OHS-50 cells (AID 1347128);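 note: compound exposure lasted 48 h at 37 degrees C; nearly all actives have a fitted effect of over 55% in size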
Procedure, shortened: as §1

[7] = qHTS of pediatric cancer cell lines to identify multiple opportunities for drug repurposing: Confirmatory screen for SK-N-SH cells (AID 1347129);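 note: cells exposed to compound for 48 h before viability read; nearly all actives have a fitted effect of over 60% in size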
Procedure, shortened: as §1

[8] = qHTS of pediatric cancer cell lines to identify multiple opportunities for drug repurposing: Confirmatory screen for Rh18 cells (AID 1347125); note: nearly all actives have a fitted effect of over 55% in size
Procedure, shortened: as §1

[9] = molecular target: Furin (Homo sapiens) (UniProt P09958); assay: Furin counterscreen qHTS for Zika virus inhibitors (AID 1347149); note: nearly all actives have a fitted effect of over 70% in size;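 for activity change, negative = inhibition: purified recombinant full-length human furin enzyme at 5 nM; fluorescence gain from furin cutting a BOC-RVRR-AMC peptide substrate over 15 min; top concentration of the series differs between compounds; plate controls were no-inhibitor control for no effect and no-enzyme control for full effect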
Procedure, shortened: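 Counterscreen measures cleavage of 2 microM BOC-RVRR-AMC, below its ~15 microM Km, by 5 nM full-length human furin at pH 7.0 after a 15-min compound preincubation. Inhibition derives from the 15-min fluorescence increase at 37C.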
Potency is the fitted concentration of half-maximal effect.

Chain of Furin (Homo sapiens) (P09958 whole entry, looked up): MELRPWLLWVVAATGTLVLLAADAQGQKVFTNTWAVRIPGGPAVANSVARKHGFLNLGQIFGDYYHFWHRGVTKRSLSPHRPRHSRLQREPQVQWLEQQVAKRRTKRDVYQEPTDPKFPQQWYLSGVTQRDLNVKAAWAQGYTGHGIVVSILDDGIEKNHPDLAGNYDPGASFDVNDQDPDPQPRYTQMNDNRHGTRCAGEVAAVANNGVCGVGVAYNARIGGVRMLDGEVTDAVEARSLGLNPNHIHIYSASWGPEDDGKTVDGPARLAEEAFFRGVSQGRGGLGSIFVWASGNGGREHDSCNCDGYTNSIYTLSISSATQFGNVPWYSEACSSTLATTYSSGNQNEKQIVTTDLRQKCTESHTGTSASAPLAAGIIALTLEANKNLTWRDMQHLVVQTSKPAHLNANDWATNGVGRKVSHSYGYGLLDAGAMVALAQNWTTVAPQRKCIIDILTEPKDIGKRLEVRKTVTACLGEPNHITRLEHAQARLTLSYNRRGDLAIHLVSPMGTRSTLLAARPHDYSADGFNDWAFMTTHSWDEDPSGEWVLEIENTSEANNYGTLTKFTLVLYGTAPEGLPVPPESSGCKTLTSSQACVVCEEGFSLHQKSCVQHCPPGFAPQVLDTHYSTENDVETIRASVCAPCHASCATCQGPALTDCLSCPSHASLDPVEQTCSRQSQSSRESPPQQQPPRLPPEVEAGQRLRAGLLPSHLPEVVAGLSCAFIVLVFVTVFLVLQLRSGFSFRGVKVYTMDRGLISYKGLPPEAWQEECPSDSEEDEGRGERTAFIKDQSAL

C=C1[C@H](n2cnc3c(=O)[nH]c(N)nc32)C[C@H](O)[C@H]1CO
inactive: Potency [1] | Potency [2] | Potency [3] | Potency [4] | Potency [5] | Potency [6] | Potency [7]

CC(C)n1c(C=C[C@H](O)C[C@H](O)CC(=O)O)c(-c2ccc(F)cc2)c2ccccc21
active: Potency [1] 3690 nM | Potency [2] 20800 nM | Potency [3] 10400 nM | Potency [8] 8270 nM | Potency [5] 1040 nM | Potency [6] 10400 nM | Potency [7] 4180 nM

C=CC(=O)Nc1cccc(Sc2nc(Nc3ccc(N4CCN(C)CC4)cc3)ncc2Cl)c1
active: Potency [1] 16500 nM | Potency [2] 10400 nM | Potency [3] 5850 nM | Potency [4] 9270 nM | Potency [5] 16500 nM | Potency [6] 14700 nM | Potency [7] 9350 nM

CC1=C(CC(=O)O)c2cc(F)ccc2C1=Cc1ccc(S(C)=O)cc1 (stereo not drawn)
inactive: Potency [1] | Potency [2] | Potency [3] | Potency [4] | Potency [5] | Potency [6] | Potency [7]

CCC(=O)OCC(=O)[C@@]1(OC(=O)CC)[C@@H](C)C[C@@H]2[C@H]3CCC4=CC(=O)C=C[C@]4(C)[C@@]3(F)[C@@H](O)C[C@@]21C
inactive: Potency [1] | Potency [3] | Potency [4] | Potency [5] | Potency [6]
active: Potency [2] 14700 nM | Potency [7] 20900 nM

CON(C)C(=O)N1N=C(c2cc(F)ccc2F)S[C@]1(CCCN)c1ccccc1
inactive: Potency [4]
active: Potency [1] 46.5 nM | Potency [2] 18.5 nM | Potency [3] 46.5 nM | Potency [5] 5.9 nM | Potency [6] 5.2 nM

NC(N)=Nc1nc(CSCCC(N)=NS(N)(=O)=O)cs1
inactive: Potency [1] | Potency [2] | Potency [3] | Potency [4] | Potency [5] | Potency [6] | Potency [7]

N#CC(=C1Nc2ccccc2S1)c1ccnc(OCc2ccc(CN3CCOCC3)cc2)n1
inactive: Potency [1] | Potency [2] | Potency [3] | Potency [4] | Potency [7]

C[C@@H]1[C@H](O)[C@@H](C)C=CC=CC=CC=CC=CC=CC=C[C@H](O[C@@H]2O[C@H](C)[C@H](O)[C@H](N)[C@@H]2O)C[C@@H]2O[C@](O)(C[C@@H](O)C[C@@H](O)[C@H](O)CC[C@@H](O)C[C@@H](O)CC(=O)O[C@H]1C)C[C@H](O)[C@@H]2C(=O)O
inactive: Potency [1] | Potency [2] | Potency [3] | Potency [8] | Potency [4] | Potency [5] | Potency [6] | Potency [7]

CO[C@H]1/C=C\O[C@@]2(C)Oc3c(C)c(O)c4c(O)c(c(C=NN5CCN(C6CCCC6)CC5)c(O)c4c3C2=O)NC(=O)C(C)=CC=C[C@H](C)[C@H](O)[C@@H](C)[C@@H](O)[C@@H](C)[C@H](OC(C)=O)[C@H]1C
inactive: Potency [1] | Potency [3] | Potency [7]
active: Potency [2] 20800 nM | Potency [5] 20800 nM

CC(C)CN(C[C@H](O)[C@H](Cc1ccccc1)NC(=O)O[C@H]1CCOC1)S(=O)(=O)c1ccc(N)cc1
inactive: Potency [1] | Potency [2] | Potency [3] | Potency [8] | Potency [4] | Potency [5] | Potency [6] | Potency [7]

COc1ccc(-c2ccc3ncc4c(c3c2)n(-c2ccc(N3CCNCC3)c(C(F)(F)F)c2)c(=O)n4C)cn1
active: Potency [1] 465 nM | Potency [2] 58.5 nM | Potency [3] 185 nM | Potency [8] 414 nM | Potency [4] 293 nM | Potency [6] 369 nM | Potency [7] 132 nM
inactive: activity change, negative = inhibition [9] -10.9% [at 5.45 µM]

Cc1nn(Cc2ccccc2Cl)c(C)c1CN(C)CC(O)COc1ccc(Cl)cc1 (stereo not drawn)
active: Potency [1] 18500 nM

COc1cc2c(cc1Cc1cccc(Cl)c1F)c(=O)c(C(=O)O)cn2[C@H](CO)C(C)C
inactive: Potency [1] | Potency [3] | Potency [8]
active: Potency [2] 16500 nM

CC1=C[C@@H]2[C@@H]([C@@H](O)C[C@@]3(C)[C@H]2C[C@@H](C)[C@]3(O)C(=O)CO)[C@@]2(C)Cc3cnn(-c4ccccc4)c3C=C12
active: Potency [2] 23300 nM
inactive: Potency [1] | Potency [8] | Potency [4] | Potency [5]

C[C@@H]1C[C@H]2[C@@H]3CCC4=CC(=O)C=C[C@]4(C)[C@@]3(F)[C@@H](O)C[C@]2(C)[C@@]1(O)C(=O)CO
inactive: Potency [1] | Potency [2] | Potency [3] | Potency [4] | Potency [5] | Potency [6] | Potency [7]

Cc1c(C(=O)Nc2ccc(N3C[C@@H](C)O[C@@H](C)C3)nc2)cccc1-c1ccc(OC(F)(F)F)cc1
inactive: Potency [3] | Potency [7]
active: Potency [1] 18500 nM | Potency [2] 16500 nM

CSc1cccc(Nc2ncc3cc(-c4c(Cl)cccc4Cl)c(=O)n(C)c3n2)c1
active: Potency [1] 3290 nM | Potency [2] 465 nM | Potency [3] 369 nM | Potency [4] 6570 nM | Potency [5] 2330 nM | Potency [6] 4650 nM | Potency [7] 2640 nM

CC1C(=O)OC2C(O)C34C5CC(C(C)(C)C)C36C(OC(=O)C6O)OC4(C(=O)O5)C12O (stereo not drawn)
inactive: Potency [1] | Potency [2] | Potency [3] | Potency [8] | Potency [5] | Potency [6] | Potency [7]

Nc1ccc(-c2ccc3ncc4ccc(=O)n(-c5cccc(C(F)(F)F)c5)c4c3c2)cn1
active: Potency [1] 185 nM | Potency [2] 36.9 nM | Potency [3] 233 nM | Potency [4] 329 nM | Potency [5] 329 nM | Potency [6] 261 nM | Potency [7] 296 nM

Cc1ccc(C(=O)N(CCCN)[C@@H](c2nc3cc(Cl)ccc3c(=O)n2Cc2ccccc2)C(C)C)cc1
active: Potency [1] 60.3 nM | Potency [2] 24 nM | Potency [3] 2400 nM | Potency [4] 38000 nM | Potency [5] 67.6 nM | Potency [7] 12100 nM

CCC[C@H](N[C@@H](C)C(=O)N1[C@@H]2CCCC[C@H]2C[C@H]1C(=O)O)C(=O)OCC
inactive: Potency [1] | Potency [2] | Potency [3] | Potency [7]

CC(C)C[C@H](NC(=O)c1cc2ccccc2s1)C(=O)N1CCN(C(=O)[C@H](CO)NS(=O)(=O)c2ccc(Cl)cc2Cl)CC1
active: Potency [1] 29.3 nM | Potency [2] 18500 nM

CCNC(=O)c1noc(-c2cc(C(C)C)c(O)cc2O)c1-c1ccc(CN2CCOCC2)cc1
active: Potency [1] 117 nM | Potency [2] 46.5 nM | Potency [3] 73.7 nM | Potency [4] 73.7 nM | Potency [5] 131 nM | Potency [6] 147 nM | Potency [7] 132 nM

CN1CCN(c2ncc(-c3cc(Cl)cc(Cl)c3Cl)c(N)n2)CC1
inactive: Potency [1] | Potency [2] | Potency [3] | Potency [5] | Potency [6]
active: Potency [7] 20900 nM

CN(C)CCN(C)C(=O)c1ccc(NC(=O)Nc2ccc(-c3nc(N4CCOCC4)c4ccn(CC(F)(F)F)c4n3)cc2)cc1
active: Potency [1] 3690 nM | Potency [2] 208 nM | Potency [3] 928 nM | Potency [4] 369 nM | Potency [7] 4690 nM

CC1(COc2ccc3c(c2)ncn3-c2ccc3cccc(N4CCC(N)CC4)c3n2)COC1
active: Potency [1] 10400 nM | Potency [2] 8270 nM | Potency [7] 10500 nM
inactive: Potency [3] | Potency [5]

O=C1NC(=O)C(c2cnc3ccccn23)=C1c1cn2c3c(cccc13)CN(C(=O)N1CCOCC1)CC2
active: Potency [2] 18.5 nM | Potency [6] 10400 nM
inactive: Potency [1] | Potency [3] | Potency [8] | Potency [4] | Potency [5]

Cc1ccc(C(=O)N(CCCN)[C@@H](c2oc3cc(Cl)ccc3c(=O)c2Cc2ccccc2)C(C)C)cc1
active: Potency [1] 36.9 nM | Potency [2] 9.3 nM | Potency [3] 16.5 nM | Potency [4] 23300 nM | Potency [5] 9.3 nM | Potency [6] 9.3 nM

COC(=O)[C@H](c1ccccc1Cl)N1CCc2sccc2C1
inactive: Potency [1] | Potency [2] | Potency [3] | Potency [4] | Potency [5] | Potency [6] | Potency [7]

O=C(c1ccc(F)c(F)c1Nc1ccc(I)cc1F)N1CC(O)([C@H]2CCCCN2)C1
active: Potency [1] 2610 nM | Potency [2] 14700 nM

O=C1Nc2ccc(I)cc2C1=Cc1cc(Br)c(O)c(Br)c1
inactive: Potency [9]

CCOC(=O)[C@H](CCc1ccccc1)N[C@@H](C)C(=O)N1CCCC1C(=O)O (stereo partly drawn)
inactive: Potency [9]

CN1N=C(N)c2cn([C@@H]3O[C@H](COP(=O)(O)O)[C@@H](O)[C@@H]3O)c3ncnc1c23
active: Potency [2] 1170 nM | Potency [5] 1850 nM | Potency [6] 1170 nM | Potency [7] 1050 nM

O=C(Nc1ccccc1)Nc1ccc(-c2ccc(C(=O)[C@H]3CCC[C@H]3C(=O)O)cc2)cc1
active: Potency [9] 34000 nM

COc1cc(Cl)cn2c(-c3cccc(NC4CNC4)n3)cnc12
active: Potency [9] 27100 nM

COc1cc(CNC(=O)CCCCC=CC(C)C)ccc1O
inactive: Potency [3] | Potency [4] | Potency [5] | Potency [6]

COc1cc2ncnc(Nc3cc(Br)c(O)c(Br)c3)c2cc1OC
inactive: Potency [3] | Potency [5] | Potency [6]

O=C(Nc1cccc2c(=O)cc(-c3nn[nH]n3)oc12)c1ccc(OCCCCc2ccccc2)cc1
active: Potency [9] 30400 nM

COc1cc2nccc(Oc3ccc(NC(=O)Nc4cc(C)on4)c(Cl)c3)c2cc1OC
active: Potency [7] 9350 nM

Cc1ccc(S(=O)(=O)Nc2nc3ccccc3nc2Nc2ccc3nsnc3c2)cc1
inactive: Potency [7]

CC[C@H](NC(=O)[C@H](C)NC)C(=O)N1C[C@@H](O)C[C@H]1Cc1c(-c2[nH]c3cc(F)ccc3c2C[C@H]2C[C@H](O)CN2C(=O)[C@H](CC)NC(=O)[C@H](C)NC)[nH]c2cc(F)ccc12
active: Potency [5] 5220 nM
inactive: Potency [3] | Potency [4] | Potency [7]

CN(C(Cc1ccc(OS(=O)(=O)c2cccc3cnccc23)cc1)C(=O)N1CCN(c2ccccc2)CC1)S(=O)(=O)c1cccc2cnccc12 (stereo not drawn)
inactive: Potency [7]
active: Potency [2] 5220 nM | Potency [6] 5220 nM

CCCC1OC2C[C@@H]3[C@H]4CCC5=CC(=O)C=C[C@]5(C)[C@H]4C(O)C[C@]3(C)[C@]2(C(=O)CO)O1 (stereo partly drawn)
inactive: Potency [6] | Potency [7]

CCCCOCCOc1nc(-c2ccc(C(=O)O)c(F)c2)sc1C
active: Potency [9] 12100 nM

Cc1csc(-c2nnc(Nc3ccc(Oc4ncccc4-c4ccnc(N)n4)cc3)c3ccccc23)c1
inactive: Potency [3] | Potency [4] | Potency [6]
active: Potency [7] 6620 nM
